# Compound activity: PubChem BioAssay, National Center for Advancing Translational Sciences (NCATS)
# Shown are actives, neighbours in structure and some others; about 1.7% of the full set was active somewhere.
# 15-hLO inh: qHTS Assay for Inhibitors of 15-hLO (15-human lipoxygenase); purified 15hLO-1, xylenol orange hydroperoxide absorbance; Potency, µM (highest dose often 57.1 µM), inactives show at the top dose activity change, negative = inhibition, hits mostly inhibitors; 74,000 compounds, 1.4% hits; Polyunsaturated fatty acid lipoxygenase ALOX15 (Homo sapiens), P16050; further: on the % scale 0 is the no-effect control and ±100 the full control effect; nearly all actives have a fitted effect of over 55% in size
#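 Purified human 15hLO-1 (40 nM final) in 25 mM Hepes pH 7.5, 0.01% Triton X-100 was preincubated with compound 15 min at room temperature, then reacted 6 min with 50 uM arachidonic acid; hydroperoxide detected by Fe-XO, 573/405 nm absorbance ratio.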
# ERK AVP block: qHTS Assay for Inhibitors of the ERK Signaling Pathway using a Homogeneous Screening Assay | HEK293-V1b, vasopressin-stimulated pERK AlphaScreen | 72,000 compounds, 0.99% hits | Potency, µM (top dose mostly 57.5 µM), without a hit: at the top dose activity, negative = inhibition, actives largely listed as inhibitors; further: on the % scale 0 is the no-effect control and ±100 the full control effect; nearly all actives have a fitted effect of over 55% in size
#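 qHTS, compounds titrated on V1b-expressing HEK293 cells. Preincubation 30 min at 37C, vasopressin 25 nM for 5 min, lysis 10 min, bead incubation 5 hr at room temperature.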
# ALOX15B inhib: qHTS Assay for Inhibitors of 15-hLO-2 (15-human lipoxygenase 2). Polyunsaturated fatty acid lipoxygenase ALOX15B (Homo sapiens), O15296. purified 15hLO-2, xylenol orange hydroperoxide absorbance. Potency, µM (highest dose often 57.1 µM), for inactives: at the highest dose activity change, negative = inhibition, hits mostly inhibitors. 110,000 compounds, 0.56% hits. AID 881, 2007; further: on the % scale 0 is the no-effect control and ±100 the full control effect; nearly all actives have a fitted effect of over 60% in size
#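 Read-out: hydroperoxide product oxidises ferrous iron, measured as xylenol orange complex via the 573-to-405 nm absorbance ratio after 30 min. Reaction: 50 nM enzyme, 15 min compound preincubation, 45 uM arachidonic acid, 90 min RT, Hepes pH 7.5 with Triton X-100.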
# Casp7 inh: qHTS Assay for Allosteric/Competitive Inhibitors of Caspase-7. P55210. recombinant caspase-7, Ac-DEVD-AFC fluorescence rate. Potency, µM (titrated, usually from 57.5 µM), for inactives: top-dose activity change, negative = inhibition, usual class: inhibitors. 75,000 compounds, 0.02% hits; active means well fitted inhibition curve with a large enough effect in the main read-out, with a control signal flat, not every such curve was filed as active; inconclusive means small, poorly fitted or top-dose-only effect, or a change in a side signal; further: % of control where 0% means no effect
# Caspase-1 inhib: qHTS Assay for Allosteric/Competitive Inhibitors of Caspase-1; P29466; Potency, µM (doses to about 57.5 µM), without a hit: top-dose activity change, negative = inhibition, most hits filed as inhibitors; 75,000 compounds, 0.03% hits; Caspase-1 enzyme, Ac-WEHD-AFC fluorogenic rate;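 further: plate controls were vehicle for no effect and no substrate for full effect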
# Numbers without * were called inactive; u = inconclusive; x = no result shown; [ ] = remark or other dose. Unless noted, the call rests on the fitted dose curve; in most records, active means well fitted curve in the direction sought with a large enough effect; inconclusive means small, poorly fitted or top-dose-only effect, or another doubt; inactive means no such curve, though single readings can be large; an effect the other way counts as inactive or inconclusive. Potency means the concentration at half of the fitted maximal effect.
SMILES,15-hLO inh,ERK AVP block,ALOX15B inhib,Casp7 inh,Caspase-1 inhib
CCOC(=O)C1=C(C)NC(C)=C(C(=O)OCC)C1,10µM*,-8.9%,2.1%,-5.7%,1.1%
CC[n+]1c(/C=C2/C=C(C)CC(C)(C)C2)sc2ccc(OC)cc21,x,x,25.1µM*,x,x
COc1cccc(-c2nc(NCc3ccccc3)c3ccccc3n2)c1,-24.1%,u,35.9%,-19.6%,-16.0%
Cn1cccc1Cc1nnc(SCC(=O)Nc2nccs2)n1CCc1ccccc1,u,15.8µM*,x,-4.1%,-7.0%
CCOC(=O)C1=C(CSc2nc(C)ccc2C#N)OC(N)=C(C#N)C1c1cccc(OC)c1OC (stereo unspecified),20µM*,-20.1%,0.1%,-19.0%,-19.9%
CCc1ccc(NS(=O)(=O)c2ccc(Cl)cc2OC)cc1,-25.9%,x,x,-3.6%,-2.9%
COC(=O)c1ccccc1NC(=O)c1ccc(F)cc1,17.1%[25.6 µM],11.6%,17.4%,1.2%,-2.8%
Cc1cc(N2CCN(C(c3ccccc3)c3ccccc3)CC2)n2ncnc2n1,-6.1%,u,3.0%,-0.3%,-2.3%
O=C1C2C3CCCC3=C3CCCC3C2C(=O)N1c1ccccc1 (stereo unspecified),20µM*,-2.0%,3.6%,0.3%,-1.4%
O=C(O)/C=C\C(=O)Nc1ccc2c(c1)-c1ccccc1C2,-0.3%[11.4 µM],-11.4%[11.5 µM],-13.5%[11.4 µM],-2.2%[11.5 µM],-2.7%[11.5 µM]
COc1ccccc1CNc1ncncc1-c1ccoc1,10µM*,-39.0%,5.3%,-8.5%,-1.5%
Cc1cc2ncn(C3CC(=O)N(Cc4ccccc4)C3=O)c2cc1C (stereo unspecified),11.3%,31.6µM*,18.0%,-0.9%,-1.2%
CCOc1cccc(CNn2cnnc2)c1OCc1ccccc1Cl,x,x,-6.1%,x,x
Cc1sc2ccccc2[n+]1CCC(=O)O,-7.0%[11.4 µM],1.7%[11.5 µM],-5.1%[11.4 µM],1.5%[11.5 µM],-2.8%[11.5 µM]
CNC1C(O)C2OC3OC(C)CC(=O)[C@@]3(O)O[C@H]2[C@H](NC)C1O (stereo partly specified),-0.9%,10.4%,3.9%,2.4%,3.5%
CC(C)(C)Cn1nc(-c2ccc(Cl)cc2)c2c(N)ncnc21,8.0%[25.6 µM],15.8µM*,19.1%,-0.3%,-1.6%
Cc1nc(NCc2ccco2)c2oc3ccccc3c2n1,-1.3%,25.1µM*,9.2%,-2.2%,-1.0%
CC(C)N(Cc1ccccc1)C(=O)COC(=O)c1ccc2c(c1)OCCO2,10.8%,20.8%,2.7%,-1.8%,-2.5%
O=C(Nc1nc(-c2ccc(S(=O)(=O)N3CCCC3)cc2)cs1)c1cccs1,-13.8%,15.8µM*,-5.2%,-0.1%,0.4%
CC(=O)n1nc(-c2ccco2)nc1SCc1ccccc1,3.98µM*,u,x,u,-8.0%
Cc1nc(Nc2ccncc2)c2oc3ccccc3c2n1,12.3%,-20.9%,6.8%,-1.2%,0.4%
O=C(O)C(S)[C@@H](S)C(=O)O (stereo partly specified),7.94µM*,6.0%,16.3%,-9.4%,0.4%
COc1ccc(N(C(=O)C(C)C)S(=O)(=O)c2ccc(Cl)cc2)cc1,x,x,6.1%,x,x
COc1ccc2c(c1)OC/C(=C/c1ccc(O)c(O)c1)C2=O,-2.1%,-0.6%,u,1.2%,1.0%
c1ccc(C2=Nn3c(nnc3-c3cc(-c4ccccc4)n[nH]3)SC2)cc1,u,25.1µM*,-18.2%,-3.9%,-3.0%
COc1ccc(-c2nc3cnc(N4CCOCC4)nc3n(Cc3cccs3)c2=O)cc1,-5.8%,-27.8%,-0.3%,u,x
Cc1cccc(N2CCN(C(=O)Cn3sc4nc(C)cc(C)c4c3=O)CC2C)c1 (stereo unspecified),u,-10.0%,1µM*,-0.7%,3.1%
Cc1ccc(C2NC(=O)c3c(sc4c3CCN(C)C4)N2)o1 (stereo unspecified),3.16µM*,u,48.3%,u,x
